Data on 37 compounds can be found in PubChem BioAssay AID602 (SRMLSC, 2007).

A short description of the experiment: MRP1 drug-resistance reversers in H69AR cells – cell-based, doxorubicin co-treatment, primary screen (AID 602).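 On differential viability (reversal): larger differential means the compound sensitizes cells more to doxorubicin.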 As to conditions: CellTiter-Glo, 72 h, at 10 µM; for differential viability (reversal): stronger effect = higher value. Background: ATP-based viability assays read luminescence as a measure of living cells.
Setting [1] is: H69AR cells + 2 uM doxorubicin, measured here: viability with 2 uM doxorubicin, stronger effect = lower value.
[2] abbreviates: H69AR cells, measured here: cytotoxicity without doxorubicin.

Hit rate of the full screen: of about 85,000 compounds, about 35 (0.04%) were called active.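 How the source made its calls: active means viability drop by adding the cancer drug above about 55%, with treated viability meeting a 40% cutoff (limit read from the data); inactive means the rest, inconclusive results apart.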 Only a selection was taken, and actives are over-represented in it overall.

The viability is a read-out of living cells in per cent, often relative to untreated cells. As to `O=C(Nc1ccc(F)c(Cl)c1)C1CCN(S(=O)(=O)c2cccnc2)CC1`, for the setting “H69AR cells + 2 uM doxorubicin”, the differential viability (reversal) is 1.44% (inactive). Further, the viability came out at 70.3% under setting [1] and 71.8% under setting [2].

For the compound `CCOC(=O)N1CCC(Nc2c(NCCCN3CCN(CC)CC3)c(=O)c2=O)CC1`, the differential viability (reversal) (H69AR cells + 2 uM doxorubicin) is 2.1% (inactive). Also, the viability runs as follows: under setting [1], 109%; under setting [2], 112%.

Turning to `COC(=O)/C(NC(C)=O)=C(\C)c1ccc(Cl)cc1`, the differential viability (reversal) (H69AR cells + 2 uM doxorubicin) was -15.7% (inactive). The viability runs as follows: under setting [1], 118%; under setting [2], 102%.

With `Cc1ccc(F)c(NC(=O)CCc2ccccc2)c1`, where the note is “H69AR cells + 2 uM doxorubicin”, the differential viability (reversal) is 2.31% (inactive). Also, the viability is, setting by setting: under setting [1], 95.5%; under setting [2], 97.8%.

On to `CS(=O)(=O)N(CC(=O)Nc1ccc(Cl)c(Cl)c1)C1CCCCC1`, for which the differential viability (reversal) (H69AR cells + 2 uM doxorubicin) was -18.2% (inactive). In addition, the viability worked out at 34.8% under setting [1] and 16.6% under setting [2].

As to `CCC(C)NC(=O)c1cc(Cl)ccc1OC` (stereo unspecified), for the setting “H69AR cells + 2 uM doxorubicin”, the differential viability (reversal) was 6.89% (inactive). In addition, the viability under setting [1] stood at 83.6% and the viability under setting [2] worked out at 90.5%.

With `CCCCNC(=O)OC(C)CNC(=O)OC` (stereo unspecified), under “H69AR cells + 2 uM doxorubicin”, the differential viability (reversal) is -15% (inactive). In addition, the viability is, setting by setting: under setting [1], 111%; under setting [2], 95.6%.

On to `CCOc1cc(C(=O)Nc2c(C)ccc3nsnc23)cc(OCC)c1OCC`, for which the differential viability (reversal) (H69AR cells + 2 uM doxorubicin) is -5.65% (inactive). In addition, the viability under setting [1] was 84% and the viability under setting [2] stood at 78.3%.

With `CC(C)CC(N=C1NC(C)(C)Cc2ccccc21)C(=O)O` (stereo unspecified), the differential viability (reversal) (H69AR cells + 2 uM doxorubicin) was 9.71% (inactive). Besides, the viability runs as follows: under setting [1], 98.6%; under setting [2], 108%.

As to `Cc1ccc(OCc2nnc(NC(=O)OCC(C)C)s2)cc1`, the differential viability (reversal) (H69AR cells + 2 uM doxorubicin) is 9.33% (inactive). Further, the viability under setting [1] came to 92.3% and the viability under setting [2] was found to be 102%.

As to `CCOc1nc(NCCN2CCOCC2)nc(Nc2ccc(C)cc2)n1`, where the note is “H69AR cells + 2 uM doxorubicin”, the differential viability (reversal) is 15.7% (inactive). The viability is, setting by setting: under setting [1], 76.1%; under setting [2], 91.8%.

As for `Cc1cnc(NC(=O)C2CCCC2)s1`, where the note is “H69AR cells + 2 uM doxorubicin”, the differential viability (reversal) is -2.44% (inactive). For the same compound, the viability came out at 100% under setting [1] and 97.7% under setting [2].

For `CCN(c1ccccc1)S(=O)(=O)c1ccc(NC(=O)C(C)(C)C)cc1`, under “H69AR cells + 2 uM doxorubicin”, the differential viability (reversal) was -29.8% (inactive). Also, the viability runs as follows: under setting [1], 64.7%; under setting [2], 34.8%.

Take `COc1ccc(-c2nnc(SCC(=O)c3ccc4c(c3)OCCO4)o2)cc1`: the differential viability (reversal) (H69AR cells + 2 uM doxorubicin) is 2.52% (inactive). For the same compound, the viability came out at 99.1% under setting [1] and 102% under setting [2].

As for `COc1cc(OC)nc(NC(=O)CCl)n1`, the differential viability (reversal) (H69AR cells + 2 uM doxorubicin) was 4.9% (inactive). Moreover, the viability under setting [1] was 93.8% and the viability under setting [2] came to 98.7%.

In the case of `COC(=O)C1=C(Nc2ccc(C)cc2)C=C(C)C(C(=O)OC)C1c1ccc(F)cc1` (stereo unspecified), for the setting “H69AR cells + 2 uM doxorubicin”, the differential viability (reversal) is -31.5% (inactive). Moreover, the viability runs as follows: under setting [1], 43.6%; under setting [2], 12.1%.

For `CCOC(=O)C(C)Sc1nc2ccccc2c(=O)n1CC1CCCCC1` (stereo unspecified), the differential viability (reversal) (H69AR cells + 2 uM doxorubicin) is 7.81% (inactive). In addition, the viability by setting is: under setting [1], 74.6%; under setting [2], 82.4%.

For `CCOC(=O)c1cnc(SCC(=O)Nc2ccccc2C(=O)OC)nc1N`, the differential viability (reversal) (H69AR cells + 2 uM doxorubicin) was 2.9% (inactive). The viability is 84.2% under setting [1] and 87.2% under setting [2].

For `Nn1c(SCC(=O)NC2CCCC2)nnc1-c1ccccc1F`, the differential viability (reversal) (H69AR cells + 2 uM doxorubicin) is 13.3% (inactive). For the same compound, the viability is 88.7% under setting [1] and 102% under setting [2].

For `COC(=O)CSc1snnc1-c1ccc(Cl)c(Cl)c1`, for the setting “H69AR cells + 2 uM doxorubicin”, the differential viability (reversal) was 8.05% (inactive). For the same compound, the viability under setting [1] was determined as 89.3% and the viability under setting [2] was 97.3%.

Take `COc1ccc(Nc2nc(=O)[nH]nc2C)cc1`: the differential viability (reversal) (H69AR cells + 2 uM doxorubicin) is -5.85% (inactive). The viability is 101% under setting [1] and 95.5% under setting [2].

With `O=C(Nc1nnc(SCc2ccccc2)s1)c1ccco1`, where the note is “H69AR cells + 2 uM doxorubicin”, the differential viability (reversal) is 5.76% (inactive). The viability stood at 90.2% under setting [1] and 96% under setting [2].

For `COc1cccc(OCc2cc(/C=N/NC(=O)c3nc(Cl)c(Cl)c(N)c3Cl)ccc2OC)c1`, the differential viability (reversal) (H69AR cells + 2 uM doxorubicin) was -32.4% (inactive). The viability is, setting by setting: under setting [1], 52.1%; under setting [2], 19.7%.

`O=S(=O)(NCCc1ccccc1)c1ccccc1`: the differential viability (reversal) (H69AR cells + 2 uM doxorubicin) is 7.78% (inactive). For the same compound, the viability under setting [1] was found to be 95.5% and the viability under setting [2] was 103%.

`CCn1nccc1C(=O)Nc1ccc(Cl)c(Cl)c1`: the differential viability (reversal) (H69AR cells + 2 uM doxorubicin) is 8.65% (inactive). The viability is, setting by setting: under setting [1], 68.4%; under setting [2], 77%.

Regarding `CCOC(=O)Cc1csc(NC(=O)CSc2nnc(-c3cccnc3)n2Cc2ccco2)n1`, the differential viability (reversal) (H69AR cells + 2 uM doxorubicin) was 14.6% (inactive). Further, the viability runs as follows: under setting [1], 85.7%; under setting [2], 100%.

Take `COc1ccc(CC(NC(C)=O)C(=O)N2CCN(C(=O)Nc3cccc(Cl)c3)CC2)cc1OC` (stereo unspecified): for the setting “H69AR cells + 2 uM doxorubicin”, the differential viability (reversal) is 6.8% (inactive). Further, the viability is, setting by setting: under setting [1], 85%; under setting [2], 91.8%.

Regarding `CCOC(=O)c1ccc(COC(=O)CCc2nc(-c3ccccc3)c(-c3ccccc3)o2)cc1`, the differential viability (reversal) (H69AR cells + 2 uM doxorubicin) was -11.9% (inactive). For the same compound, the viability under setting [1] was found to be 83.3% and the viability under setting [2] worked out at 71.4%.

As for `O=C(/C=C/NNC(=O)c1cccc(Br)c1)c1ccccc1`, the differential viability (reversal) (H69AR cells + 2 uM doxorubicin) was -16.9% (inactive). For the same compound, the viability under setting [1] amounted to 78.5% and the viability under setting [2] came to 61.5%.

For `Cc1cccc(S(=O)(=O)CC(=O)Nc2nc(-c3ccccc3)cs2)c1`, the differential viability (reversal) (H69AR cells + 2 uM doxorubicin) is 12.9% (inactive). The viability under setting [1] worked out at 86.8% and the viability under setting [2] is 99.7%.

On to `Cc1cc(C(=O)Nc2ccccc2N2CCOCC2)c2ccccc2n1`, for which the differential viability (reversal) (H69AR cells + 2 uM doxorubicin) was -7.84% (inactive). Also, the viability reads like this: under setting [1], 75.7%; under setting [2], 67.9%.

Turning to `CC(C)(C)c1ccc(C(=O)NNC(=O)Cc2ccccc2)cc1`, the differential viability (reversal) (H69AR cells + 2 uM doxorubicin) is 9.15% (inactive). The viability runs as follows: under setting [1], 85.9%; under setting [2], 95%.

With `CCOc1ccc(Nc2nc(Cc3nnc(SCC(=O)c4ccc(C)cc4)o3)cs2)cc1`, under “H69AR cells + 2 uM doxorubicin”, the differential viability (reversal) was -4.34% (inactive). Further, the viability under setting [1] worked out at 92.9% and the viability under setting [2] turned out to be 88.6%.

In the case of `CCOC(=O)CSc1nc2ccc(C)cc2[nH]1`, the differential viability (reversal) (H69AR cells + 2 uM doxorubicin) was 2.1% (inactive). Moreover, the viability by setting is: under setting [1], 87.3%; under setting [2], 89.4%.

`O=S(=O)(Nc1ccc(Oc2ncccn2)c(Cl)c1)c1ccc(F)cc1`: the differential viability (reversal) (H69AR cells + 2 uM doxorubicin) was 4.78% (inactive). Besides, the viability under setting [1] came out at 88.8% and the viability under setting [2] amounted to 93.6%.

As to `COc1cccc(OC)c1C(=O)Nc1ccc(N2CCCCC2)cc1`, where the note is “H69AR cells + 2 uM doxorubicin”, the differential viability (reversal) was 15% (inactive). For the same compound, the viability is, setting by setting: under setting [1], 90.1%; under setting [2], 105%.

On to `CCn1nccc1C(=O)Nc1ccc(S(=O)(=O)NC23CC4CC(CC(C4)C2)C3)cc1`, for which, where the note is “H69AR cells + 2 uM doxorubicin”, the differential viability (reversal) is -7.56% (inactive). In addition, the viability by setting is: under setting [1], 84%; under setting [2], 76.5%.
